# UDG counter = counter-screen for AID inhibitors: uracil-DNA glycosylase inhibition | Potency, µM (highest dose often 115 µM), for the others: at the top dose activity change, negative = inhibition, usual class: inhibitors | 91,000 compounds, 0.14% hits | FRET deamination/UDG coupled assay, UDG read, 4 h; further: nearly all actives have a fitted effect of over 65% in size
# AID inh = blocks human AID cytidine deaminase activity; Q9GZX7; AID deamination FRET fluorescence, UDG-coupled, 4 h; Potency, µM (series often up to 115 µM), most hits filed as inhibitors; 91,000 compounds, 0.32% hits; AID 1347428; further: nearly all actives have a fitted effect of over 25% in size
# Target sequence (Q9GZX7 whole entry, looked up): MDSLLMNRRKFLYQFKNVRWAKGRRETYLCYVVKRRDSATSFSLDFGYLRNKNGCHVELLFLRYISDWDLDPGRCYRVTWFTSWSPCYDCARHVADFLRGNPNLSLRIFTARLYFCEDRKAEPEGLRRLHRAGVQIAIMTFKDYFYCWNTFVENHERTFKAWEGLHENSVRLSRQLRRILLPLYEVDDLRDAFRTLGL
# * hit, by the source's call; i = inactive; ? = inconclusive; [ ] = dose if it differs, or a comment. This is a sample that favours compounds with a hit; in the whole collection about 0.47% have one here. The call rests on the fitted dose curve; in most records, active means well fitted curve in the direction sought with a large enough effect; inconclusive means small, poorly fitted or top-dose-only effect, or another doubt; inactive means no such curve, though single readings can be large; an effect the other way counts as inactive or inconclusive. On the % scale 0 is the no-effect control and ±100 the full control effect; potency means the concentration at half of the fitted maximal effect.
SMILES,UDG counter,AID inh
Cc1cc(N)c2ccccc2[n+]1CCCCCCCCCC[n+]1c(C)cc(N)c2ccccc21,89µM*,50µM*
Cc1ccc(N2CC(c3nc4ccccc4n3CCC3CCCCC3)CC2=O)cc1 (stereo unspecified),?,i
c1ccc(-c2cc(-c3ccccc3)[o+]c(-c3ccccc3)c2)cc1,-14%,i
Cc1ccc(C)c(CNC(=O)C2CCCCN2S(=O)(=O)c2ccc(F)cc2)c1 (stereo unspecified),?,i
O=C(CSC1CCCCC1)c1ccccc1Br,3%,i
CCc1nc2sc(C(C)=O)c(N)c2cc1C,5%,i
CC(C)(C)c1ccc(-c2nc(SCCCOc3ccccc3)n3[nH]c(=O)cc3n2)cc1,-16%,79µM*
CCN(C(=O)c1cc2c(=O)n3cccc(C)c3nc2s1)c1ccc(C)c(C)c1,-2%[57.5 µM],?
N[n+]1cccc2ccccc21,1µM*,i
COc1ccc(OC)c(C(=O)COC(=O)CCC(=O)c2ccc(Cl)cc2)c1,-2%,i
Cc1ccc(Cn2ccnc2SCC(=O)Nc2ccc3c(c2)OCO3)cc1,?,79µM*
O=C(O)/C(=C\C=C\c1ccco1)NC(=O)c1ccccc1,-6%,i
COc1ccc(CNCCC(c2ccc(C)cc2)c2ccco2)cc1 (stereo unspecified),-4%,i
CCCCOc1ccc(C(=O)NCCc2csc(-c3cccc(F)c3)n2)cc1,5%,i
CCOC(=O)c1sc(Nc2cccc(C)c2)nc1C(F)(F)F,5%,i
Clc1cccc(CSc2nc3ncccc3o2)c1,3%,i
Cc1cc(-n2c(C)nc3ccccc3c2=O)ccc1NC(=O)c1ccccc1[N+](=O)[O-],-14%,i
COc1ccc(Nc2nc3ccccc3nc2NS(=O)(=O)c2ccc(NC(C)=O)cc2)cc1OC,-3%,i
N#Cc1cccnc1Sc1ccc(F)c(Cl)c1,-11%,i
COCCN(CCOC)C(=O)c1cc(Cl)ccc1F,-7%,i
COc1ccccc1OCC(=O)N1CCC(c2nc3ccccc3o2)CC1,-3%[57.5 µM],i
O=C(CCS(=O)(=O)c1nc(-c2cccs2)cc(C(F)(F)F)n1)Nc1ccc(OC(F)(F)F)cc1,-24%,10µM*
N#C/C(=C\c1cc(Br)c(I)o1)c1nc2ccccc2[nH]1,8%,i
CN(Cc1ccccc1)C1CCN(Cc2ccc(Cl)cc2)CC1,0%,i
CCC(C(=O)Nc1cc(OC)ccc1OC)n1nc(-c2ccccc2)c2c(c1=O)CCCC2 (stereo unspecified),-22%,28µM*
SMILES,UDG counter,AID inh
CCCN(CCC)CCNC(=O)c1cc2c(-c3ccc(Cl)cc3)nn(C)c2s1,-23%[57.5 µM],?
Cn1cc(C(=O)N2CCN(c3cccc(C(F)(F)F)c3)CC2)c2c3ccccc3n(C)c2c1=O,79µM*,?
NNc1cccc(S(=O)(=O)c2cccc(NN)c2)c1,45µM*,?
CCOCCCNC(=O)c1cc2c(-c3ccc(OC)c(OC)c3)nn(C)c2s1,0%,i
COc1cccc(N2CCN(C(=O)c3ccc4c(Cl)c5c(nc4c3)CCCC5)CC2)c1,-13%,20µM*
Cn1c(SCC(=O)Nc2cc(F)ccc2F)nc2c(=O)[nH]cnc21,-14%,i
CC1=C(C(=O)Nc2cc(C)ccc2C)C(c2cccc3ccccc23)NC(=S)N1 (stereo unspecified),2%,i
O=C(Cc1ccc(-c2csc(Nc3ccc(F)cc3)n2)s1)N1CCOCC1,-9%,i
COc1ccc(-c2ccc(CCC(=O)NC3CCCCC3)o2)cc1,-13%,i
O=C(CCNc1nc(Cl)nc2nc[nH]c12)NC1CC1,-11%,i
CC1CCCCN1S(=O)(=O)c1cc2c3c(c1)CC(=O)N3CCC2 (stereo unspecified),89µM*,?
COc1ccccc1NC(=O)C1CCN(c2nccnc2Sc2ccc(C)cc2)CC1,?,i
Cc1cc(NC(=O)CCN2CCN(Cc3cccc4ccccc34)CC2)ccc1Br,89µM*,?
Oc1c(Br)cc(Br)cc1C=Nc1ccc(F)c(Cl)c1,-11%,i
COc1ccc(S(=O)(=O)Cc2ccc(C(=O)N3CCN(c4cc(C)ccc4C)CC3)o2)cc1,89µM*,?
Cc1ccc(Cl)cc1N1CCN(CCCNC(=O)c2ccc3nc(N4CCCCC4)sc3c2)CC1,-4%,?
CC(C)Cc1ccc(S(=O)(=O)N2CCC(c3ccncc3)CC2)cc1,-9%,35µM*
C/C(=N/Nc1ccc2ccccc2c1)c1ccccc1,8%,i
COc1ccc(C2=NC(c3ccccc3)=Nc3ccc(C)cc3N2)cc1,79µM*,i
COc1cccc(-c2cc(=O)[nH]c(Nc3nc(C)c4ccccc4n3)n2)c1,-9%,22µM*
NC(=O)C1CCN(Cc2ccc(C(F)(F)F)cc2)CC1,-10%,i
Cc1nc2nc(SCC(=O)N(C)Cc3ccccc3)nn2c(C)c1Cc1ccccc1Cl,-15%,45µM*
COc1ccc(C2CC(=O)Nc3nc(N)sc32)cc1OCc1ccccc1Cl (stereo unspecified),-6%,40µM*
Fc1ccc(CNc2nc(-c3ccccc3)cc(C(F)(F)F)n2)cc1,-21%,45µM*
CCOc1ccccc1NC(=O)c1ccc(C)c(S(=O)(=O)Nc2cccc(C)c2C)c1,3%,i
SMILES,UDG counter,AID inh
C(=N\Nc1ccc2ccccc2n1)/c1cccs1,-16%,i
Cc1ccc(C)c(N2CCN(CCCNC(=O)c3cnn(-c4ccc(F)cc4)c3C3CCN(C(=O)OC(C)(C)C)CC3)CC2)c1,-28%,28µM*
O/N=C(\c1ccc(O)cc1O)c1ccccc1F,-3%,i
CCC(C)(C)c1cc(O)c(C(C)(C)CC)cc1O,-29%,i
O=C(O)c1cc2ccccc2c2cccnc12,-4%,i
CC(=O)c1ccc(N2CCN(CCS(=O)(=O)c3ccccc3)CC2)cc1,3%,i
CCn1ncc2c(C(=O)Nc3ccc(OC(F)F)cc3)cc(-c3cccs3)nc21,-16%,i
Cc1ccc(OCC(=O)NC2=NCCS2)cc1C,-7%,i
COc1ccc(S(=O)(=O)N(CC(=O)Nc2cccc(C(F)(F)F)c2)c2ccc(C)cc2)cc1,-11%,25µM*
Cc1cccc(C)c1NC(=O)c1cc(S(=O)(=O)N2CCCc3ccccc32)ccc1F,89µM*,i
N#Cc1ccccc1OCc1ccccc1,0%,i
CC(=O)O[C@H]1C[C@@H]2CC[C@@H]3[C@H](CC[C@@]4(C)[C@H]3C[C@H]([N+]3(C)CCCCC3)[C@@H]4OC(C)=O)[C@@]2(C)C[C@@H]1[N+]1(C)CCCCC1,-8%,22µM*
